# Laboratory results as given in the supplement of paper PMC7765376.
# The full ranking holds about 1,500 compounds; the median of “Excess HSA synergy score (sum over dose matrix of excess over highest single agent)” is about 43, and the lowest 2% start at about -900. Shown is part of a subset that was picked to be rich in the lowest values.
# System: PEO-1
# Experiment: Excess HSA synergy score (sum over dose matrix of excess over highest single agent) (score (summed % response)); higher = less synergy / more antagonism (negative = synergy)
# Details: 72 h, read-out: viability/apoptosis luminescence (CellTiter-Glo or Caspase3-Glo / not stated per table)
# [1] = matrix design: 6x6, 5-fold dilutions (primary screen)
Structure (SMILES),Excess HSA synergy score [1],"Excess HSA synergy score (matrix design: 10x10, 9-step dilutions (confirmatory))"
CC(C)c1cc(C(=O)N2Cc3ccc(CN4CCN(C)CC4)cc3C2)c(O)cc1O [Onalespib] + CC[C@H](NC(=O)[C@H](C)NC)C(=O)N1C[C@@H](O)C[C@H]1Cc1c(-c2[nH]c3cc(F)ccc3c2C[C@@H]2C[C@H](O)CN2C(=O)[C@H](CC)NC(=O)[C@H](C)NC)[nH]c2cc(F)ccc12 [Birinapant],13.4,–
Cc1ccccc1C(C(=O)NC1CCCCC1)N(C(=O)Cn1ccnc1C)c1cccc(F)c1 (stereo not drawn) + CC[C@H](NC(=O)[C@H](C)NC)C(=O)N1C[C@@H](O)C[C@H]1Cc1c(-c2[nH]c3cc(F)ccc3c2C[C@@H]2C[C@H](O)CN2C(=O)[C@H](CC)NC(=O)[C@H](C)NC)[nH]c2cc(F)ccc12 [Birinapant],12.3,–
C[C@@H](O)[C@H](NC(=O)[C@@H]1CSSC[C@H](NC(=O)[C@H](N)Cc2ccccc2)C(=O)N[C@@H](Cc2ccc(O)cc2)C(=O)N[C@H](Cc2c[nH]c3ccccc23)C(=O)N[C@@H](CCCCN)C(=O)N1)C(N)=O + CC[C@H](NC(=O)[C@H](C)NC)C(=O)N1C[C@@H](O)C[C@H]1Cc1c(-c2[nH]c3cc(F)ccc3c2C[C@@H]2C[C@H](O)CN2C(=O)[C@H](CC)NC(=O)[C@H](C)NC)[nH]c2cc(F)ccc12 [Birinapant],120,–
C[C@@H](Oc1cc(-n2cnc3ccc(CN4CCN(C)CC4)cc32)sc1C(N)=O)c1ccccc1C(F)(F)F + CC[C@H](NC(=O)[C@H](C)NC)C(=O)N1C[C@@H](O)C[C@H]1Cc1c(-c2[nH]c3cc(F)ccc3c2C[C@@H]2C[C@H](O)CN2C(=O)[C@H](CC)NC(=O)[C@H](C)NC)[nH]c2cc(F)ccc12 [Birinapant],-274,-1360
COc1cc2ncn(-c3cc(OCc4ccccc4S(C)(=O)=O)c(C#N)s3)c2cc1OC [IKK-3 Inhibitor IX] + CC[C@H](NC(=O)[C@H](C)NC)C(=O)N1C[C@@H](O)C[C@H]1Cc1c(-c2[nH]c3cc(F)ccc3c2C[C@@H]2C[C@H](O)CN2C(=O)[C@H](CC)NC(=O)[C@H](C)NC)[nH]c2cc(F)ccc12 [Birinapant],113,–
Cc1ccc(F)c(NC(=O)Nc2ccc(-c3cccc4[nH]nc(N)c34)cc2)c1 [Linifanib] + CC[C@H](NC(=O)[C@H](C)NC)C(=O)N1C[C@@H](O)C[C@H]1Cc1c(-c2[nH]c3cc(F)ccc3c2C[C@@H]2C[C@H](O)CN2C(=O)[C@H](CC)NC(=O)[C@H](C)NC)[nH]c2cc(F)ccc12 [Birinapant],-40,–
COc1cc2ncn(-c3cc(OCc4ccccc4C(F)(F)F)c(C(N)=O)s3)c2cc1OC + CC[C@H](NC(=O)[C@H](C)NC)C(=O)N1C[C@@H](O)C[C@H]1Cc1c(-c2[nH]c3cc(F)ccc3c2C[C@@H]2C[C@H](O)CN2C(=O)[C@H](CC)NC(=O)[C@H](C)NC)[nH]c2cc(F)ccc12 [Birinapant],-51.1,–
